# Only a selection was taken, and hits are over-represented in it overall.
# Pf Dd2 growth: Plasmodium falciparum Dd2 growth inhibition; P. falciparum Dd2 growth, SYBR Green, 72 h; Potency, µM (highest dose often 28.9 µM), for inactives: at the highest dose activity, negative = inhibition, actives largely listed as inhibitors; 120,000 compounds, 4.3% hits; active means well fitted inhibition curve with a large enough effect;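 further: plate controls were DMSO vehicle for no effect and reference drug for full effect; nearly all actives have a fitted effect of over 65% in size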
#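 Readout: SYBR Green fluorescence, 485 nm excitation, 535 nm emission, after ~16 h lysis at 37C. Before that, Dd2-infected red cells (2.5% hematocrit) grew 72 h with compound, 29 uM top final concentration.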
# An asterisk follows results filed as active; i = inactive; ! = not confirmed by another sample; [ ] = remark or other dose. Potency means the concentration at half of the fitted maximal effect.
SMILES,Pf Dd2 growth
Cc1ccc(Cl)cc1NC(=O)c1sc2nc(C)c(C)c(C)c2c1N,8%
Clc1ccc(CNC[C@H]2Cn3c(-c4ccccc4)cnc3CO2)cc1,-12%[44.1 µM]
O=C(c1ccccc1)N1CCn2ncc(C(=O)N3CCOCC3)c2C1,-11%
CS(=O)(=O)N1C[C@H]2CCN(Cc3cc(Cl)ccc3F)C[C@H]21,-1%
COCCN1C(=O)c2cccn2CC1CNC(=O)c1ccoc1 (centres undefined),-12%
O=C(CCCCCn1c(=O)[nH]c2ccccc2c1=O)NCc1ccc(Cl)cc1,i
CCCn1nccc1S(=O)(=O)N1CCc2nc(-c3ccccc3)[nH]c2C1,-22%
COCCn1nc2n(c1=O)CCN(Cc1ccc(Br)s1)CC2,18%
Cc1ccc(CN2C(=O)OC(c3cccc(NC(=O)Cc4ccccc4)c3)C2C(=O)N2CCCC2)cc1 (centres undefined),-15%
CCc1ccc(CNCc2c(C(=O)O)n(Cc3ccc(C)cc3)c3cc(C)ccc23)cc1,5µM*
N#Cc1ccc(C(=O)N2CCCCCNC(=O)CC2c2ccccc2)cc1 (centres undefined),-7%
COCc1nnc2n1CCC(NC(=O)c1ccco1)CC2 (centres undefined),12%
Cc1ccc(CN2COc3ccc4c(C)cc(=O)oc4c3C2)cc1,4µM*
CCOc1cccc(CC(=O)N2CCc3c([nH]c4ccccc34)C2c2ccc(SC)cc2)c1OCC (centres undefined),7.9µM*
CCNC(=O)c1c(C)oc2c1CN(Cc1sccc1C)CC2,11µM*
COC(=O)N1CCC2(C1)C(=NC1CCCCC1)NC(=O)N2c1cccc(OC)c1 (centres undefined),5%
Cc1cc(C(=O)N2CCCCCCNC(=O)[C@@H]3C[C@@H](c4nc(-c5cccnc5)no4)C[C@@H]32)n(C)n1,-6%
COc1ccc(CN2C[C@@H]3C(=O)N(Cc4ccc5c(c4)OCO5)C(=O)[C@@H]3C2)c(OC)c1,i
COc1cccc(N2C(=O)NC(=NC3CCCC3)C23CCCN(CCC(C)C)C3)c1 (centres undefined),13µM*
Cc1ccc(Cn2c(SCc3ccc(C(=O)N4CCCCCC4)cc3)nc3ccncc32)cc1,11µM*
CCCCc1nn(CC(=O)NCc2nc3c(s2)CCCC3)c(=O)n1CC,5%
COc1ccc(NC(=O)c2c(NCc3cccc(F)c3)sc3c2CCCC3)c(OC)c1,8.9µM*
Cc1noc([C@@H](C)NC(=O)Nc2ccc(Cl)cc2)c1C(=O)O,-25%[44.1 µM]
CCOc1ccccc1Nc1sc(C(=O)c2ccccc2)c(N)c1C(=O)Nc1ccccc1,i
COc1ccc(-c2cn3c(n2)sc2cc(C(=O)NC4CCCCC4)ccc23)cc1,17%
SMILES,Pf Dd2 growth
Cc1cc(C)c(CNC(=O)c2nc(-c3cnn(C)c3)cc3c2ccn3C)c(=O)[nH]1,i
COCCn1cnnc1CNc1cc(C)nc2c(C)c(C)nn12,-10%
CCCNC(=O)C1COC2(CCN(C(=O)Cc3ccccc3)CC2)N1C(=O)c1cccc(C)c1 (centres undefined),i
COc1ccccc1CNc1nc2ccccc2c2nc(-c3cccnc3)nn12,-24%
CNc1nc2c(c(C(=O)N3CCCC3)n1)CN(C(=O)Cn1nc(C)cc1C)CC2,-4%
CCN1CCN(C(c2ccc(OC)cc2)c2c(O)cc(C)n(CCOC)c2=O)CC1 (centres undefined),i
CC(C)CN1C(=O)c2ccccc2C(C(=O)NC(C)C)C12CCCC2 (centres undefined),-13%
Cc1cccc(C)c1OCC(=O)NCC1(N(C)C)CCCCC1,i
CCC[C@H]1CN(S(=O)(=O)c2ccc(CC)s2)C[C@@H]1N,-21%
CCOC(=O)C1(C/C=C/c2ccccc2)CCCNC1 (centres undefined),4µM*
COc1cc(-c2noc(CN3CCN(c4cccc(Cl)c4)CC3)n2)cc(OC)c1OC,-9%
COc1ccc(Nc2cc(C(=O)NCc3ccccc3)c3ccccc3n2)c(OC)c1,-13%
Cc1ccccc1CN1CC[C@H](c2nc3ncccc3[nH]2)C1,32µM*
Cc1ccsc1C(=O)N1CCCC(Cc2nc(C3CCOCC3)no2)C1 (centres undefined),-6%
Cn1nc2n(c1=O)CCN(C(=O)CCCc1nc3ccccc3s1)CC2,-17%
CC(C)N1CC2CCC(C1)N2Cc1ccc(-c2cncnc2)cc1,i
CCCCN(CC)CCCNC(=O)Cn1ncc2c3ccccc3n(Cc3ccccc3F)c2c1=O,4µM*
O=C(Cn1c(-c2cccs2)cc2ccccc21)NCCCN1CCN(c2ccccc2F)CC1,8.9µM*
O=C(CCNc1c(-c2ccc(F)cc2)nc2cnccn12)NC1CCCC1,20%
CCCCCC(=O)N1CCC(O)(c2csc(CN3CCN(C)CC3)n2)CC1,24%[44.1 µM]
COC[C@H]1CCCN1Cc1cn(-c2ccccc2)nc1-c1ccc(OC)cc1F,10µM*
O=C(c1cccnc1)N1CC[C@H](c2nnc(Cc3ccccc3)o2)C1,4%[44.1 µM]
Cc1ccc(C)c(NC(=O)CN2C(=O)C(c3ccccc3)=NC23CCCC3)c1,i
O=C(C[C@@H]1CCNC[C@@H]1Cc1cc(CN2CCOCC2)on1)N1CCN(c2ccccc2)CC1,6%
CCc1cccc(NC(=O)N2c3ccccc3CC2c2nc(CCOC)no2)c1 (centres undefined),i[5.79 µM]
SMILES,Pf Dd2 growth
Cc1ccccc1C(=O)N1CCC(c2n[nH]c(=O)n2-c2ccccc2)CC1,-10%
Brc1ccc(CN2CCC(c3nc4ccncc4[nH]3)C2)cc1 (centres undefined),10µM*!
COc1ccc2cc1Nc1ccc(cc1)C[C@H](NCc1cccc(C(=O)O)c1)C(=O)N(C)[C@H](C(=O)Nc1ccccc1OCc1ccccc1)C2,2µM*
COCc1nc(C2CC(NC(=O)CN3C(=O)CN(C)C3=O)C2)cc(=O)[nH]1 (centres undefined),-12%
O=C(COc1ccccc1)N1CC[C@H]2CC(=O)N(c3ccccc3)CC[C@H]2C1,-8%[44.1 µM]
COc1ccc(CCC(=O)NCc2ccc3c(c2)CCN3C(=O)c2ccc(C)cc2)cc1,21%
Cc1ccccc1OCc1ccc(-c2nc(C#N)c(N3CCN(c4ccccc4)CC3)o2)o1,11µM*
COC(=O)CNC(=O)c1cc(-c2ccc([S+](C)(=O)[O-])cc2)nc2c1cnn2C,7%
CC(C)C(=O)N1CCC2(CC1)CC(N1CCCC1)CCO2 (centres undefined),-1%
O=C(Nc1ccc([C@H]2OCC(=O)N(C3CCOCC3)[C@@H]2CO)cc1)c1cnccn1,6%[44.1 µM]
C=Cc1ccc(Cn2c(C(=O)O)c(CNCc3ccccc3)c3ccc(C)cc32)cc1,7.9µM*
Cc1cccc(-c2noc([C@@H]3Cc4nc[nH]c4CN3C(=O)c3ccc(F)cc3)n2)c1,i
COc1ccc(-c2noc([C@@H]3CCCN3C(=O)COc3ccc(Cl)cc3)n2)cc1,i
CN(C)CCNC(=O)c1cc(-c2ccc(F)cc2)cc2ncn(C)c12,i
C1=CCC(c2nc(C3CCOCC3)nn2-c2cccnc2)C1,2%
O=C(NCCc1cnc[nH]1)c1ccc2nc(-c3ccc(F)cc3)cn2c1,10µM*
COc1ccc(OCc2ccc(-c3nc(C#N)c(N4CCCCC4)o3)o2)cc1,9%
O=C1CN(C(=O)CCC(=O)N2CCC(CCOc3ccccc3F)C2)c2ccccc2N1 (centres undefined),i
Cn1c(CN2CCN(CCN3CCOCC3)CC2)nnc1C1CC(N)C1 (centres undefined),-3%
CCc1ccccc1NC(=O)N1CCc2c([nH]c3ccccc23)C1c1ccc(C)cc1 (centres undefined),-20%
Clc1ccc(-c2cnc([C@@H]3COCCN3Cc3cnc[nH]3)[nH]2)cc1,-5%[44.1 µM]
C[C@@H](NC(=O)Cc1ccccc1)c1onc(-c2cccnc2)c1C(=O)O,19%[44.1 µM]
O=C(COc1ccccc1)Nc1sc2c(c1C(=O)Nc1ccccc1)CCCCC2,25%
Cc1cc(C(=O)N2CCCC(c3[nH]ccc3C(N)=O)C2)c(C)n1Cc1ccco1 (centres undefined),i

# Screening results as filed in PubChem.
